Test [1] has as its target Estrogen receptor (Homo sapiens) (UniProt P03372). The test is described as follows: qHTS assay for small molecule antagonists of estrogen receptor alpha signaling (AID 588513; active = well fitted curve in the direction sought with a large enough effect in the signal ratio, with a control signal flat, not every such curve was filed as active; the % refers to the signal ratio; note: % is set by controls: 0 for no effect and ±100 for the full control effect). A digest of the protocol: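 Fluorescence from CCF4 substrate after 2 h at room temperature gave reporter activity; cells had been exposed to compound and 0.5nM 17-beta-estradiol for 18 h at 37 C. Hill-equation fitting yielded IC50 and maximal response.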

The target is the same in test [2]. The test is described as follows: qHTS assay for small molecule agonists of estrogen receptor alpha signaling (AID 588514; calls by dose curve;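 note: 0% = vehicle only and 100% = reference agonist; nearly all actives have a fitted effect of over 70% in size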). A digest of the protocol: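 EC50 and efficacy came from Hill fits of beta-lactamase reporter signal (CCF4 dye, 2 h at room temperature) scaled between DMSO and 20 nM 17-beta-estradiol. Agonist mode: HEK293 ER-alpha-UAS-bla cells in charcoal/dextran-stripped serum medium, 18 h compound exposure at 37 C.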

The target of test [3] is Glucocorticoid receptor (Homo sapiens) (UniProt P04150). The test is described as follows: qHTS assay for small molecule agonists of glucocorticoid receptor signaling (AID 588532; active = well fitted curve in the direction sought with a large enough effect in the signal ratio, with a control signal flat; the % refers to the signal ratio;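 note: 100% = dexamethasone at 0.1 µM and 0% = DMSO only wells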). Particulars: HeLa MMTV-bla, beta-lactamase ratio, agonist, 18 h; stronger effect = higher value; percent of dexamethasone control, DMSO zero. A digest of the protocol:
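MMTV-bla HeLa, beta-lactamase reporter; medium with 1% charcoal/dextran-stripped FBS; cpds up to 92 uM, 18 h, 37 C; CCF4 readout 460/530 nm; Hill fit → EC50, efficacy vs 0.1 uM dexamethasone = 100%.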

A short description of test [4]: qHTS assay for small molecule antagonists of peroxisome proliferator-activated receptor delta signaling (AID 588535; active = well fitted inhibition curve with a large enough effect in the signal ratio, with a control signal flat, not every such curve was filed as active; the % refers to the signal ratio;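 for max response: cells co-treated with a PPAR-delta agonist as stimulator during compound exposure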). As to conditions: HEK293T PPARd-UAS-bla, beta-lactamase FRET ratio, 18 h; 460 nm channel. A digest of the protocol:
(§1)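 Inhibition of PPAR-delta response element-driven beta-lactamase expression is measured in HEK293T cells exposed to a compound titration series for 18 hrs at 37 C. Half-maximal inhibition comes from Hill equation fitting.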

The target in test [5] is Peroxisome proliferator-activated receptor delta (Homo sapiens) (UniProt Q03181). The description is as above. A digest of the protocol: as §1
Sequence of Peroxisome proliferator-activated receptor delta (Homo sapiens) (Q03181 whole entry, looked up): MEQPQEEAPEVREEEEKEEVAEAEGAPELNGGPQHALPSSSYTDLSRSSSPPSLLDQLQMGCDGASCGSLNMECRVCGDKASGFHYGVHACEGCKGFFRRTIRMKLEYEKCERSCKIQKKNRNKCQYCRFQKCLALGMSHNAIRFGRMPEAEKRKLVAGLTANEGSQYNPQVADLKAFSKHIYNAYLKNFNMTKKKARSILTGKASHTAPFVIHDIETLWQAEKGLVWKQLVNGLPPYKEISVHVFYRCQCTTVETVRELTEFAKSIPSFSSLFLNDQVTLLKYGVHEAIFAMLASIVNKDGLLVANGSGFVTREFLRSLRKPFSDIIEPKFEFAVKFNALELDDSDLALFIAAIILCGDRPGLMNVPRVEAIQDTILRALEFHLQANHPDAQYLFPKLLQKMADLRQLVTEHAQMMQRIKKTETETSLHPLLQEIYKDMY
The target in test [6] is Peroxisome proliferator-activated receptor gamma (Homo sapiens) (UniProt P37231). The test is described as follows: qHTS assay for small molecule agonists of peroxisome proliferator-activated receptor gamma signaling (AID 588536; active = well fitted curve in the direction sought with a large enough effect in the signal ratio, with a control signal flat, not every such curve was filed as active; the % refers to the signal ratio;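 note: 0% = DMSO basal wells and 100% = rosiglitazone at 2 µM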). A digest of the protocol:
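Compound treatment: 16 h, 37 C, HEK293 GeneBLAzer cells. Detection: CCF4, 2 h RT. Values: Hill-fit EC50, efficacy as % of 2 uM rosiglitazone.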
On the technique in general: Quantitative high-throughput screening tests each substance at several concentrations.

For test [7], the target named is Thyroid hormone receptor beta (Homo sapiens) (UniProt P10828). Briefly: qHTS assay for small molecule agonists of thyroid hormone receptor beta signaling (AID 588545; calls by dose curve). A digest of the protocol:
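Cells (2500/well) were seeded, incubated 4 hrs at 37 C, dosed with a compound series, incubated 18 hrs, loaded with CCF4 dye for 2 hrs at RT, then read for fluorescence. Data were scaled between DMSO (0%) and 10 nM T3 (100%).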

A short description of test [8]: qHTS assay for small molecule antagonists of retinoid X receptor alpha signaling (AID 588546; active = well fitted inhibition curve with a large enough effect in the signal ratio, with a control signal flat, not every such curve was filed as active; the % refers to the signal ratio;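 note: cells stimulated with 9-cis-retinoic acid as agonist; % is set by controls: 0 for no effect and ±100 for the full control effect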). Particulars: HEK293T RXRa-UAS-bla, beta-lactamase ratio, antagonist mode; measured here: W530 green channel, cytotoxicity proxy. A digest of the protocol:
(§2)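 Beta-lactamase reporter inhibition, read as CCF4 fluorescence ratio (ex 405, em 460/530 nm) after 2 h at RT. HEK293T UAS-bla cells, 2500/well, were stimulated with 9-cis-RA at 500 or 100 nM final alongside test compound for 18 h at 37 C.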

The target of test [9] is Retinoic acid receptor RXR-alpha (Homo sapiens) (UniProt P19793). The test is described as above. Particulars: HEK293T RXRa-UAS-bla, beta-lactamase ratio, antagonist mode. A digest of the protocol:
as §2

Test [10] concerns the target Thyroid hormone receptor beta (Homo sapiens) (UniProt P10828). The test is described as follows: qHTS assay for small molecule antagonists of thyroid hormone receptor beta signaling (AID 588547; active = well fitted inhibition curve with a large enough effect in the signal ratio, with a control signal flat, not every such curve was filed as active; the % refers to the signal ratio;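 note: cells stimulated with 0.4 nM T3 agonist during compound exposure; series mostly up to about 77 µM; % is set by controls: 0 for no effect and ±100 for the full control effect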). As to conditions: TR-UAS-bla HEK293, beta-lactamase ratio, antagonist mode, 18 h. A digest of the protocol:
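TR-UAS-bla GripTite HEK293 cells in 2% charcoal/dextran FBS medium were preincubated 4 h at 37 C, given compound (0.59 nM to 92 uM) plus 0.4 nM T3 (final) for 18 h, then CCF4 for 2 h at RT; Hill fit gave IC50.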

A short description of test [11]: qHTS assay for small molecule activators of the p53 signaling pathway (AID 651743; active = well fitted activation curve with a large enough effect in the signal ratio, not every such curve was filed as active; the % refers to the signal ratio; note: series mostly up to about 92 µM; % of control where 0% means no effect). Particulars: HCT-116 p53RE-bla, beta-lactamase FRET ratio, 16 h; activation: stronger effect = higher value. A digest of the protocol:
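Agonist-mode quantitative HTS in HCT-116 cells carrying a p53-response-element beta-lactamase reporter; 16 h compound treatment at 37 C, then FRET substrate loading for 2 h at room temperature and fluorescence read.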

The nature of test [12]: qHTS assay for environmental chemicals that activate the Aryl hydrocarbon Receptor (AhR) signaling pathway (AID 651777). Note: % of control where 0% means no effect; nearly all actives have a fitted effect of over 15% in size. Particulars: 1A2-DRE human hepatoma cells, luciferase, 24 h; activation: stronger effect = higher value. A digest of the protocol: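 Stable CYP1A2 promoter/DRE-luciferase human hepatoma line treated 24 hr; One-Glo luminescence, 30 min RT.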
In test [13] the target is Peroxisome proliferator-activated receptor alpha (Homo sapiens) (UniProt Q07869). The test is described as follows: qHTS assay for small molecule agonists of the peroxisome proliferator-activated receptor alpha (PPARalpha) signaling pathway (AID 651778). Note: % of control where 0% means no effect. Particulars: PathHunter PPARalpha complementation, chemiluminescence, 6 h; max response: stronger effect = higher value. A digest of the protocol: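 Cells plated at 2,000/well and held overnight at 37 C, 5% CO2, then compound added by pin tool for 6 hr; after PathHunter detection reagent and 60 min at room temperature, chemiluminescence from enzyme complementation was read.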
Sequence of Peroxisome proliferator-activated receptor alpha (Homo sapiens) (Q07869 whole entry, looked up): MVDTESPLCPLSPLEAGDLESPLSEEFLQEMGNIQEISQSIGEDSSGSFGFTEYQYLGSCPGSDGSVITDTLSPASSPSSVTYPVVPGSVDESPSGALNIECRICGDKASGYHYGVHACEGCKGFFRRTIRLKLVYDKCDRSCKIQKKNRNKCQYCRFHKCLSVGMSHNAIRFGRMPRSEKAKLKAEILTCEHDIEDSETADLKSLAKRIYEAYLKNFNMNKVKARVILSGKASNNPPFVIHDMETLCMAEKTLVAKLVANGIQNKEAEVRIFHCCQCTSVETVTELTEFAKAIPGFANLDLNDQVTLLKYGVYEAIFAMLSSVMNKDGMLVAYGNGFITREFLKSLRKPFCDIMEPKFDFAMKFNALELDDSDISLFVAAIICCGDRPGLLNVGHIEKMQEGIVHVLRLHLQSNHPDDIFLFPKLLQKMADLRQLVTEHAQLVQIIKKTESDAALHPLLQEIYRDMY

The nature of test [14]: qHTS assay for small molecule agonists of the antioxidant response element (ARE) signaling pathway measured by Nrf2-dependant transcriptional activity (AID 720636; active = well fitted curve in the direction sought with a large enough effect in the repeat runs; an effect the other way counts as inactive or inconclusive;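 note: HepG2 cells with an ARE-driven luciferase reporter; % of control where 0% means no effect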). A digest of the protocol:
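Reporter gene assay, HepG2 ARE-luc: 16 hr compound, 37 C, 5% CO2; read-out luciferase luminescence.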

The nature of test [15]: qHTS assay for small molecule agonists of the antioxidant response element (ARE) signaling pathway measured by Nrf2-dependant transcriptional activity - cell viability counter screen (AID 720653; active = well fitted curve in the direction sought with a large enough effect in the repeat runs; an effect the other way counts as inactive or inconclusive; note: % is set by controls: 0 for no effect and ±100 for the full control effect). As to conditions: ARE-bla HepG2 viability, CellTiter-Glo ATP luminescence, 16 h; max response: stronger effect = lower value. A digest of the protocol: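 ARE-bla HepG2 cells (2,000/well) rested 5 hrs at 37C/5% CO2, then exposed to compounds in DMSO for 16 hrs. Viability was read in the same wells as intracellular ATP by luminescence, 30 min at room temperature after reagent addition.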

A short description of test [16]: qHTS assay for cell viability of HEK293 cells (AID 743288). Note: % is set by controls: 0 for no effect and ±100 for the full control effect; nearly all actives have a fitted effect of over 50% in size. As to conditions: ATP luminescence (CellTiter-Glo), 18 h; max response: stronger effect = lower value. A digest of the protocol:
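Viable-cell counts were inferred from luciferase-based ATP content in HEK293 cells seeded at 2,000/well, pre-incubated ≥5 h, then dosed with DMSO-solubilised compounds for 18 h at 37 C.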

Test [17] is described as follows: qHTS assay for cell viability of the p53RE-bla HCT-116 cell line (AID 743292). Note: % is set by controls: 0 for no effect and ±100 for the full control effect; nearly all actives have a fitted effect of over 55% in size. A digest of the protocol: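 Readout: CellTiter-Glo luminescence after 30 min RT. Treatment: compounds in DMSO, 16 h, 37 C. Cells: CellSensor p53RE-bla HCT-116, 4,000/well, preincubated 5 h.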
Test [18] concerns the target Nuclear receptor subfamily 1 group I member 2 (Rattus norvegicus) (UniProt Q9R1A7). The test is described as follows: qHTS assay for small molecule activators of the rat pregnane X receptor (rPXR) signaling pathway (AID 651751; call rule not given here; note: 0% is about no effect). Particulars: rPXR reporter cells, luciferase (One-Glo), 24 h.
A short description of test [19]: qHTS assay for small molecule activators of the human pregnane X receptor (PXR) signaling pathway (AID 720659; call rule not given here; note: 0% is about no effect).
A short description of test [20]: qHTS assay for small molecule agonists of retinoid X receptor alpha signaling (AID 588544). As to conditions: HEK293T RXRa-UAS-bla, beta-lactamase reporter, 18 h; 530 nm emission.

Results filed as inconclusive are left out. Active and inactive are the calls of the source. Unless noted, calls come from the whole dose curve; as a rule, active = well fitted curve in the direction sought with a large enough effect; inconclusive = small, poorly fitted or top-dose-only effect, or another doubt; inactive = no such curve, though single readings can be large; an effect the other way counts as inactive or inconclusive.

Sequence of Thyroid hormone receptor beta (Homo sapiens) (P10828 whole entry, looked up): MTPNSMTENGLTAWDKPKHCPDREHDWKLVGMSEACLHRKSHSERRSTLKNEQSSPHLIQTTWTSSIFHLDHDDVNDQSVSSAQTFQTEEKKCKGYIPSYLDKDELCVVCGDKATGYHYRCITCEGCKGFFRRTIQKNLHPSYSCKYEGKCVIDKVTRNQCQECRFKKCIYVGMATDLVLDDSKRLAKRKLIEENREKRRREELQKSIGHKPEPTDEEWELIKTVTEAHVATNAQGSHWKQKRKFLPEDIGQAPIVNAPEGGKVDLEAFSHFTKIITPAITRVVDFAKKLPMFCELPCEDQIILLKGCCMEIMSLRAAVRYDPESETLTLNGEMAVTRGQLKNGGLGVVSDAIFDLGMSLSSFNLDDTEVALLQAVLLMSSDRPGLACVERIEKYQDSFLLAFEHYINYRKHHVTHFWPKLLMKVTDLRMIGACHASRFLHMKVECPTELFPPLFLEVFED
Sequence of Retinoic acid receptor RXR-alpha (Homo sapiens) (P19793 whole entry, looked up): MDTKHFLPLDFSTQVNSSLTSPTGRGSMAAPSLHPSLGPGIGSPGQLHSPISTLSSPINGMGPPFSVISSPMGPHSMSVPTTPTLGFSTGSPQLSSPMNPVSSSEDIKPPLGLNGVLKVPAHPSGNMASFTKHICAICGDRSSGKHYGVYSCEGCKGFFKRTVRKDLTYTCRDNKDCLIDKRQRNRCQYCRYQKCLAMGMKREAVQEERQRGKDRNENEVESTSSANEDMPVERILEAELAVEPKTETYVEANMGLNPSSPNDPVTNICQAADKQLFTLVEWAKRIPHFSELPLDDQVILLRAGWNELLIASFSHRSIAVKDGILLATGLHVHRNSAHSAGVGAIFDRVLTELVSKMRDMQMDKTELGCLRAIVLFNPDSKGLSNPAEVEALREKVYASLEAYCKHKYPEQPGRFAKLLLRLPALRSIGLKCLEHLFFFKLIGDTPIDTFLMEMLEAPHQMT
Sequence of Nuclear receptor subfamily 1 group I member 2 (Rattus norvegicus) (Q9R1A7 whole entry, looked up): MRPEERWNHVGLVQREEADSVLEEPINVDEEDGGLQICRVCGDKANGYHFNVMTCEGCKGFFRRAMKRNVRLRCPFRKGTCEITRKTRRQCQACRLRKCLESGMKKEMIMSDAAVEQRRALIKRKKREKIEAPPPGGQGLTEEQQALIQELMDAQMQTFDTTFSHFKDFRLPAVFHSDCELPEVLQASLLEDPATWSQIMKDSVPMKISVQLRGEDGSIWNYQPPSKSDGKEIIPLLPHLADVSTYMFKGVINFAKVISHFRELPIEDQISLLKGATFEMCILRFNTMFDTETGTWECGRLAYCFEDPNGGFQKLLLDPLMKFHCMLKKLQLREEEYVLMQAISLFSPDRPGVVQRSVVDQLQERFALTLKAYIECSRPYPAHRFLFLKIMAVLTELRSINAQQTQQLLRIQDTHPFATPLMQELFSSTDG
Sequence of Estrogen receptor (Homo sapiens) (P03372 whole entry, looked up): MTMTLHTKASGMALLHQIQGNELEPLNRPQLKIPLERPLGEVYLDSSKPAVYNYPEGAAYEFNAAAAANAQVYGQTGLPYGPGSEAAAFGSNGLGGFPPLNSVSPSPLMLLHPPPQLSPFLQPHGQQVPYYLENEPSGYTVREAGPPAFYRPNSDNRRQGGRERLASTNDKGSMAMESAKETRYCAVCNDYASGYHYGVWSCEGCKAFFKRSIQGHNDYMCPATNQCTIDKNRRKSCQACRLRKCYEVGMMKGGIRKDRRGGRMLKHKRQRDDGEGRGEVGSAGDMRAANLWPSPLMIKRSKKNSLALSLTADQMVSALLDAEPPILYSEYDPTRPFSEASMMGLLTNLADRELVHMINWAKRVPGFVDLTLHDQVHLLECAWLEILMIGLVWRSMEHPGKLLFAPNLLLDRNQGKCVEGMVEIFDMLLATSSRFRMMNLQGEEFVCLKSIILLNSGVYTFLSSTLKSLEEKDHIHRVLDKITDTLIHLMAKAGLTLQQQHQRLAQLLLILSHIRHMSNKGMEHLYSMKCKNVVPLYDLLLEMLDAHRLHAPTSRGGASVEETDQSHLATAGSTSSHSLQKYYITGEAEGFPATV
Sequence of Peroxisome proliferator-activated receptor gamma (Homo sapiens) (P37231 whole entry, looked up): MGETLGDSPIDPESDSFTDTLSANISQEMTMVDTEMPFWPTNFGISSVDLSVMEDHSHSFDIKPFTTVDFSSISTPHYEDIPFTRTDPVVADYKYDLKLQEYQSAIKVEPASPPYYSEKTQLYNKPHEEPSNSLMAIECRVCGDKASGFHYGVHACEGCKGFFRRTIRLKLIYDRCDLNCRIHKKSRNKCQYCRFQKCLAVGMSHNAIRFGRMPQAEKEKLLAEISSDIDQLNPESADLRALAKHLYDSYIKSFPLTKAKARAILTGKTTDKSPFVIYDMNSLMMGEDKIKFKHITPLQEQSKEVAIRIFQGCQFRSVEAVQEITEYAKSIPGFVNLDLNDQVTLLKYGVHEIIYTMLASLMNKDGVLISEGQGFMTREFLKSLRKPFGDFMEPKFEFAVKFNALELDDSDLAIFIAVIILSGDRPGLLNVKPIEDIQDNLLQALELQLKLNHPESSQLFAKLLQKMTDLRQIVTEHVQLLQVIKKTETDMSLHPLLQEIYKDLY
Sequence of Glucocorticoid receptor (Homo sapiens) (P04150 whole entry, looked up): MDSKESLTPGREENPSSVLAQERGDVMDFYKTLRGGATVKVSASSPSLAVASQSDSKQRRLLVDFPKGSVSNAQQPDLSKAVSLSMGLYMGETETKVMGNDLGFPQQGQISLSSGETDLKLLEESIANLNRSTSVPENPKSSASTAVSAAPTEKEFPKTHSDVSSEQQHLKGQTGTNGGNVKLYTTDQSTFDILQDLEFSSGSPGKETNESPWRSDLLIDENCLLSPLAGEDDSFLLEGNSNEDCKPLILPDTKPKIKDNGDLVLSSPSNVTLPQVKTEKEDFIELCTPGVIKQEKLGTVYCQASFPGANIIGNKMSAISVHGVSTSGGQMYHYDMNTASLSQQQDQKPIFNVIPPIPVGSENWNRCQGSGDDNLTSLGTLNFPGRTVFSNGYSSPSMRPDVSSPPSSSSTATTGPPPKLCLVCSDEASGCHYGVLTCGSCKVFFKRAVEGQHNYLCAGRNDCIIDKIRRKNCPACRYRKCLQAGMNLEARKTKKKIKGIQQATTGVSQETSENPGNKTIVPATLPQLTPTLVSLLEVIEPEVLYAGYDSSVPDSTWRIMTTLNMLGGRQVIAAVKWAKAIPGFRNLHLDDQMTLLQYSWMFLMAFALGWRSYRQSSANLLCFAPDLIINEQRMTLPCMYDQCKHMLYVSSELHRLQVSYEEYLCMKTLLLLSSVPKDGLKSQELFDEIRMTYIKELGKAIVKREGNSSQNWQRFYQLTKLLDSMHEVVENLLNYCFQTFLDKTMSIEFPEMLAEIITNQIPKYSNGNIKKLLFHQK

As to `Nc1cc(Cl)nc(C(=O)O)c1Cl`, the Potency entry in [1], in test [2], in test [5], in test [7], in test [14] and in [17] was “inactive” each time. The activation in [3] was -6.13% (inactive); in [11], 1.21% (inactive); in test [12], 1.56% (inactive). The max response was -21.2% in test [4]; -11.4% in test [8]; -3.66% (inactive) in [9]; -2.9% (inactive) in test [13]; -4.32% (inactive) in [15]; 1.25% (inactive) in test [16]. Moreover, in [18], the max response was 2.09% (inactive). The outcome in test [6] and in test [19] was inactive. Also, the activity change % (negative = inhibition) in test [10] is 12% (inactive).

Turning to `CCC/C(=N\OCC)C1=C(O)CC(O)(CC(C)S(=O)(=O)CC)CC1=O` (configuration not stated), the Potency entry in [1], in [2], in test [5], in test [7], in test [14] and in test [17] was “inactive” each time. The activation in test [3] is -6.04% (inactive); in test [11], -2.69% (inactive); in [12], 3.19% (inactive). The max response is 9.67% in test [4]; -16.2% in test [20]; -7.24% in [8]; 3.08% (inactive) in test [9]; -0.0131% (inactive) in test [13]; -10.1% (inactive) in test [15]. Moreover, the max response in test [16] is -1.14% (inactive); in test [18], 2.09% (inactive). Besides, the compound was called inactive in test [6] and in [19].

Regarding `C=CCCCCCCCCC=O`, the Potency entry in test [1], in test [2], in test [5], in test [7], in test [14] and in [17] was “inactive” in each case. Further, the activation in [3] was 4.91% (inactive); in test [11] it was 3.83% (inactive); in [12], 0.287% (inactive). Further, the max response in test [4] is 14.1%; in test [20], -12%; in test [8] it was -4.83%; in [9], -16.9% (inactive); in [13], -1.39% (inactive); in test [15] it was 3.17% (inactive). For the same compound, the max response in [16] is -14% (inactive); in [18] it was -2.8% (inactive). The result in test [6] and in [19] was inactive. In addition, the activity change % (negative = inhibition) in test [10] is 19.2% (inactive).

In the case of `O=C(OCCOCCOC(=O)c1ccccc1)c1ccccc1`, the Potency result in [1], in test [2], in test [5], in test [7], in test [14] and in test [17] was “inactive” in each case. Besides, the activation in test [3] was -2.84% (inactive); in test [11] it was 0.877% (inactive); in test [12] it was 1.92% (inactive). The max response in test [4] is 59.9%; in test [20], -16.7%; in test [8], -7.11%; in [9], 4.89% (inactive); in [13] it was -0.375% (inactive); in test [15], -6.77% (inactive). For the same compound, the max response in [16] is -9.08% (inactive); in test [18] it was 2.6% (inactive). In addition, the outcome in test [6] and in [19] was inactive. Further, the activity change % (negative = inhibition) in test [10] is 0.94% (inactive).

Regarding `C=C[Si](OCCOC)(OCCOC)OCCOC`, the Potency result in [1], in test [2], in test [5], in test [7], in test [14] and in [17] was “inactive” each time. Further, the activation is -9.96% (inactive) in [3], -3.03% (inactive) in [11] and 0.581% (inactive) in test [12]. The max response was 25.9% in test [4]; -7.07% in test [20]; -8.04% in test [8]; 2.22% (inactive) in [9]; -0.929% (inactive) in [13]; 15.4% (inactive) in test [15]. The max response in [16] was -9.27% (inactive); in [18] it was 1.26% (inactive). The compound was called inactive in test [6] and in test [19].

(Values after PubChem BioAssay (NCATS).)
